PubChem BioAssay (NCATS)
Results filed as inconclusive are left out. Entries that show only a call come without a potency. A number with no mark means an inactive call. Calls of active or inactive are those of the source. The call rests on the fitted dose curve; in most records, active means well fitted cell-killing curve with a large enough effect; inconclusive means small, poorly fitted or top-dose-only effect, or effect the other way; inactive means flat fitted curve, though single readings scatter.

Each molecule was assayed on SKOV3 (assay: Primary qHTS to identify gynecologic anti-cancer compounds using libraries of approved drugs and bioactive compounds (AID 1345084; further: nearly all actives have a fitted effect of over 55% in size)). Settings: Gynecologic cancer cell panel viability, ATPlite luminescence, 48 h; series mostly up to 57.5 µM.
Outline: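 Cells, 1,000 per well, plated 16 h, then exposed 48 h at 37 C to compounds. Viability by ATPlite luminescence after 15 min at room temperature.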

Compound	Potency	activity change, negative = cytotoxicity
O=C(/C=C/c1ccc(O)cc1)O[C@H]1[C@@H]2C=CO[C@@H](O[C@@H]3O[C@H](CO)[C@@H](O)[C@H](O)[C@H]3O)[C@@H]2[C@@]2(CO)O[C@@H]12	inactive	–
COCCN(C)Cc1ccc2nc3sc(C(=O)N(C)C4CCCCC4)cn3c2c1	inactive	–
CC12CCC3c4ccc(O)cc4CCC3C1CCC2OC1OC(C(=O)O)C(O)C(O)C1O (stereo not given)	inactive	–
COc1cc(CCc2ccccc2)c(C(=O)O)c2c1CC(C(C)(C)O)O2 (stereo not given)	inactive	–
OCc1ccccc1O[C@@H]1O[C@H](CO)[C@@H](O)[C@H](O)[C@H]1O	inactive	–
CC/C=C\C[C@H]1C(=O)C=C[C@@H]1CCCCCCCC(=O)O	inactive	–
CC(NC(=O)CC(=O)O)c1nc2ccccc2c(=O)[nH]1 (stereo not given)	inactive	–
C[C@@H]1CC[C@]2(C(=O)O)CC[C@]3(C(=O)O)C(=CCC4[C@@]5(C)CC[C@H](O[C@@H]6O[C@@H](C)[C@H](O[C@@H]7O[C@H](CO)[C@@H](O)[C@H](O)[C@H]7O)[C@@H](O)[C@H]6O)C(C)(C)C5CC[C@]43C)C2[C@H]1C (stereo not given in full)	inactive	–
COc1ccc(C)c2sc(NC(=O)c3ccncc3)nc12	inactive	–
NCCOCCOCCNC(=O)Cc1ccc(Nc2nc(NCc3ccc(F)cc3)nc(NCC3CCCCC3)n2)cc1	inactive	–
Nc1nonc1C(=Nc1ccc(F)c(Cl)c1)NO	inactive	–
CNC(=O)c1ccc2cc([C@@]3(O)CCn4cncc43)ccc2c1	inactive	–
O=C1NCc2nc3ccccc3c(=O)n2C1Cc1c[nH]c2ccccc12 (stereo not given)	inactive	–
CCCCCCc1cccc(NC(=O)[C@H](N)CCP(=O)(O)O)c1	–	-0.133% [at 11.6 µM]
CC1CCC2C(C)(C)CC(C)(CO)C2(O)C1C(=O)O (stereo not given)	inactive	–
CC(C)(C)NCC(O)COc1cccc2c1CCCC2=O (stereo not given)	inactive	–
COC(=O)C1=CO[C@@H](O[C@@H]2O[C@H](CO[C@@H]3O[C@H](COC(=O)/C=C/c4ccc(O)cc4)[C@@H](O)[C@H](O)[C@H]3O)[C@@H](O)[C@H](O)[C@H]2O)[C@@H]2C(CO)=CC[C@H]12	inactive	–
C=CC(C)(O)CC/C=C(\C)C(=O)OCC1OC(OC2CCC3(C)C(CCC4(C)C3CC=C3C5CC(C)(C)C(O)CC5(C(=O)O)CCC34C)C2(C)C)C(O)C(OC2OC(CO)C(O)C(OC3OC(CO)C(O)C(OC4OC(COC5OC(CO)C(O)C(O)C5O)C(O)C(O)C4O)C3O)C2O)C1O (stereo not given)	–	0.954% [at 6.55 µM]
COC1C=C([C@@H]2CC=C3[C@@]4(C)C(CC[C@]32C)[C@@]2(C)C=CC(=O)C(C)(C)C2C[C@H]4OC(C)=O)C(=O)O1 (stereo not given in full)	inactive	–
Cc1c(N2C(=O)c3ccc(C(=O)O)cc3C2=O)c(=O)n(-c2ccccc2)n1C	inactive	–

Compound	Potency	activity change, negative = cytotoxicity
CC[C@H]1OC(=O)[C@H](C)[C@@H](OC2C[C@@](C)(OC)[C@@H](O)[C@H](C)O2)[C@H](C)[C@@H](OC2O[C@H](C)C[C@H](NC)[C@H]2O)[C@](C)(O)C[C@@H](C)CN(C)[C@H](C)[C@@H](O)[C@]1(C)O (stereo not given in full)	inactive	–
C=C1C2(CCC(=O)OC2(C)C)CC(OC(=O)/C(C)=C/C)C2(C)C13OC14C(=O)OC(C)(C(=O)C12C(=O)OC4C)C3OC(C)=O (stereo not given)	inactive	–
C=C1C(=O)OC2/C=C(\C)CC/C=C(\C(=O)O)CC/C=C(\C)CCC12 (stereo not given)	inactive	–
CC(C)c1nc(N(C)S(C)(=O)=O)nc(-c2ccc(F)cc2)c1/C=C/[C@@H](O)C[C@@H](O)CC(=O)O	inactive	–
C=C1C[C@]23C[C@H]1CC[C@H]2[C@@]12C=C[C@H](O)[C@@](C)(C(=O)O1)[C@H]2[C@@H]3C(=O)O	inactive	–
COC1C2=C(COC2=O)C2(C)CCCC(C)(CO)C2C1OC(=O)c1ccccc1 (stereo not given)	inactive	–
CC1CCCC2OC2C(=O)c2c(O)cc(O)cc2CC(=O)O1 (stereo not given)	inactive	–
C[C@@H]1C(=O)O[C@H]2CC34[C@H]5C[C@@H](C(C)(C)C)C36[C@@H](OC(=O)[C@@H]6O)O[C@@]4(C(=O)O5)[C@]21O (stereo not given in full)	inactive	–
CC(C)C(C#N)O[C@@H]1O[C@H](CO[C@@H]2OC[C@](O)(CO)[C@H]2O)[C@@H](O)[C@H](O)[C@H]1O (stereo not given in full)	inactive	–
CC[C@H]1OC(=O)[C@H](C)[C@@H](O[C@H]2C[C@@](C)(OC)[C@@H](O)[C@H](C)O2)[C@H](C)[C@@H](O[C@@H]2O[C@H](C)C[C@H](N(C)C)[C@H]2O)[C@@](C)(O)C[C@@H](C)[C@@H]2N[C@@H](COCCOC)OC([C@H]2C)[C@]1(C)O	inactive	–
CCc1cc2c(=O)c(-c3nc4ccccc4s3)coc2c(CN2CCCCC2)c1O	inactive	–
C=C1C(=O)OC2CC(C)=C(C(C)CCCO[C@@H]3O[C@H](CO)[C@@H](O)[C@H](O)[C@H]3O)C(O)C12 (stereo not given in full)	inactive	–
CCC(C)/C=C(C)/C=C/C1=CC2=C(Cl)C(=O)C(C)(OC(C)=O)C(=O)C2=CN1CCCC(=O)O (stereo not given)	inactive	–
CC(=O)OC[C@@]12[C@H](O)C[C@]3(C)C(=CCC4[C@@]5(C)CC[C@H](O[C@@H]6O[C@H](C(=O)O)[C@@H](O[C@@H]7O[C@H](CO)[C@@H](O)[C@H](O)[C@H]7O)[C@H](O)[C@H]6O[C@@H]6O[C@H](CO)[C@@H](O)[C@H](O)[C@H]6O)[C@](C)(CO)C5CC[C@]43C)[C@@H]1CC(C)(C)[C@@H](OC(C)=O)[C@@H]2O (stereo not given in full)	–	8.16% [at 11.6 µM]
COc1ccc([C@@H]2N[C@H](C(=O)O)Cc3c2[nH]c2ccccc32)cc1CN1CCN(c2ccccc2F)CC1	inactive	–
CC1=CC(=O)CC(C)(C)C1(O)CCC(C)O (stereo not given)	inactive	–
COc1ccccc1[C@@H]1C2=C(CC(C)(C)CC2=O)Nc2n[nH]c(C(F)(F)F)c21	inactive	–
CC(C)(OC1OC(CO)C(O)C(O)C1O)C1CCC(O)(CO)C2CC(O)C(C)(O)C2C1 (stereo not given)	inactive	–
CN1C(=O)c2ccccc2-n2c(nc3ccccc3c2=O)/C1=C/c1ccccc1	inactive	–
CC(=O)OCC(=O)O[C@@H]1[C@H]2[C@@H](OC(=O)c3ccccc3)[C@@H](C)C[C@]2(O)[C@H](OC(C)=O)C2(C)[C@H]3CC(C)(C)C(=O)[C@@H]3CC1(OC(C)=O)[C@@H]2OC(C)=O (stereo not given in full)	inactive	–
